# According to the supplement of paper PMC6555819:
# System: VDR:RXRa (NR concentration 270 nM, RXRa partner concentration 90 nM)
# Experiment: PBM binding z-score (relative to random genomic background probes); higher = stronger binding; sequences stand for … in GC…GCGATTGACAGCGTAGAATGAAGG
# Procedure: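 Protein-binding microarray (Agilent 4x180K custom design, double-stranded 60-nt probes: 5' GC cap, 34-nt variable region, 24-nt constant primer region; full probe sequence given). Purified or IVT nuclear receptor:RXRα heterodimers (3:1 NR:RXRα, mostly 270:90 nM) or homodimers were incubated for 1 h in PBS with 2% milk and no ligand, then detected with Alexa488 antibodies. Fluorescence from o1-orientation probes (~5 replicates averaged) was converted to z-scores against 500 random hg19 background probes. Variable regions are seed direct-repeat (DR0–DR5) sites, all their single-nucleotide variants and half-site ablations.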
row,Sequence,PBM binding z-score
1,TCATCTAGGTAAAAGGTGAAAGTCGGTGTGGTAA,1.5
2,CATAGTTGGTCAGGAGGTCACACACCGGATATGA,3.94
3,TCTGCTAGGTCAATTGGTCAGCTAACGAGCTGCC,0.925
4,ACTAGTTGGTCAGCTGAGGTCACACATAATTCGG,4.49
5,ATATGTAGGTTAGCTGGGATCATTCAGACTAGGC,0.919
6,CCGACTGGGGCAGAAAGGTTACCAAACCATCCGG,0.877
7,CCTACTGGGCCAAGGTAATTGATCAGTCAAAGCA,-0.552
8,AGTCAAAGTTCACTAGGTAAGGTAAGATTCAGCT,3.96
9,TCTAGTAGGTTAGTCGGGGCATTCAGCCAACATA,2.68
10,CCTACTGGGCCATAGGTCATTGATTCCAATGCTC,2.17
11,AGAATAAGGTTACCAAAGATCAGGGAAACGCTTG,0.872
12,CCTACTGGGCGAAAAAGGTCATTGATGCCGATAA,4.21
13,GCGACTGGGGCATCAGCAGGTTGCCATAACTTAA,-0.532
14,TCGAGTAGGTTAGTCGGGGCTTTCAGCCAACATA,-0.0861
15,CCTGCTAGGTCAATGGTCACCTAAAGCAGCTCGC,1.45
16,AGAATGAGGTTAACATCAGGGAAACAGAATACAT,1.75
17,ATATGTAGGTTAGCTGGGGTTATTCAGACTAGGC,3.2
18,TCTTGTAGATCAACAGTAGGTTAAGAAAGATCGA,0.333
19,TTGAGTAGGTTACCAATGGGGCATTCAGCTTTCT,0.365
20,GCGACTGGGGCAAAGCAGGCTACCATAAGGTTGG,-0.662

row,Sequence,PBM binding z-score
1,GCTTGTAGATCAAGGTTAACAAAGACTAAGCTAA,0.333
2,GCTAGCAGGCCATTTAGGTCACTCAATGACGGGC,0.996
3,TCTTGTAGATCAACAGGAGGTCAAGAAAGATCGA,3.14
4,ATATGTGGGTTAGCTGGGGTCATTCAGACTAGGC,5.99
5,CAAACTAGGTCACCAGAAGGTCAAAGTCCGCATG,5.66
6,CCTACTGGGCCAAAAAGGTCGTTGATGCCGATAA,2.79
7,CAAACTAGGTCAAGAGGACAAAGTCCGCTTCCCG,1.98
8,CCTATTTGGTCAGGAGGTCACACACCGGATATGA,4.05
9,GCTATTAGTTGAAATGGCAACCGAATGATTCTCG,-0.304
10,ATCGAAAGGTCGACGAGGTGAGTATACACCGTTT,5.23
11,GGATATAGGTAATACAAGGTGAAAGTCCGATTGT,0.64
12,CAAACTAGGTCAAGATCAAAGTCGGTTTGTGCCA,1.52
13,CCTACTGGGCCAAAAAGGTCCTTGATGCCGATAA,-0.189
14,GCTTGTAGACCAAGGTTAAGAAAGACTAAGCTAA,0.0143
15,ATATGTAGGGTAGCTGGGGTCATTCAGACTAGGC,5.75
16,TTACCAATGTGAAGGTCGTTGATCCCTCTGTAGA,1.17
17,AGTCAAAGTTCAGGACGAGGTAACGCAAAGCACG,2.89
18,CTCGAAAGGTTGTGCTCAGGTGAGTATACCAAAC,0.214
19,ATCTCTACGTAACAAGTTCAGTGAAAGAGAGGAC,1.38
20,AATACAGGTTCATCGTAGGCCAGAGTACGCACAG,4.6
